The text below walks through data of PubChem BioAssay.

Assay [1] addresses Single-stranded DNA-binding protein (Escherichia coli (strain K12)) (UniProt P0AGE0). The experiment in a line: E. coli SSB displacement from DNA, counter-screen for HCV NS3 helicase inhibitor project, biochemical, fluorescence polarization, NIH Clinical Collection (AID 743271; in the data active = inhibition above about 28%). Particulars: stronger effect = higher value, concentration not given here. (In general: A counterscreen serves to expose hits that act by an unwanted route or on another target.)

Assay [2] can be described thus: fluorescence interference in NS3h assay format, artefact control for HCV NS3 helicase inhibitor project, biochemical, NIH Clinical Collection (AID 743272; call rule not given here;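 note: HCV NS3 helicase with a Cy5 labelled single stranded DNA probe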). Conditions: fluorescence interference counterscreen, stronger effect = lower value.
The subject of a further assay is F380Y. Briefly: modulators of BK channel variants, profiling panel, selectivity assay, cell-based, U2OS BacMam, thallium flux, beta subunits (AID 1259406).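 Note: initial slope of Thallos dye fluorescence rise after thallium is added; log ratio against the mean of 0.3% DMSO vehicle wells on the same plate.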 Particulars: at 30 µM.
A further assay relates to F380Y/beta1. The description is as above. Conditions: at 30 µM.
In a further assay the test system is F380Y/beta2Delta. The description is as above. Particulars: at 30 µM.
Another assay has as its system F380Y/beta4. The description is as above. Particulars: at 30 µM.
The target in assay [3] is Calcium-activated potassium channel subunit alpha-1 (Homo sapiens) + Leucine-rich repeat-containing protein 26 (Homo sapiens) (UniProt Q12791+Q2I0M4). Described as above. Conditions: F380Y/Slo1WT/gamma1, at 30 µM.
A further assay concerns R275C. The description is as above. Conditions: at 30 µM.
The subject of the next assay is R275C/beta1. The description is as above. Particulars: at 30 µM.
The test system of a further assay is R275C/beta2Delta. The description is as above. Conditions: at 30 µM.
A further assay concerns R275C/beta4. The description is as above. Particulars: at 30 µM.
The subject of another assay is R275C/Slo1WT/beta2. The description is as above. Conditions: at 30 µM.
Assay [4] can be described thus: modulation of C. elegans fzo-1 (AID 1259413; call rule not given here;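 note: fzo-1 mutant C. elegans worms in liquid wells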). Conditions: C. elegans fzo-1 modulator screen, mean read-out; stronger effect = higher value.
Assay [5] is described as follows: growth inhibition of DIPG glioma cells, dose response, cell-based, SU-DIPG-XIII, MIPE4.0, CellTiter-Glo, qHTS (AID 1347061; cut-off not given, nearly all actives have AC50 up to about 37 µM;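 note: cells exposed to compound for 48 hours before readout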). Conditions: SU-DIPG-XIII viability, CellTiter-Glo ATP luminescence.
The nature of assay [6]: growth inhibition of DIPG glioma cells, dose response, cell-based, JHH-DIPG-1, MIPE4.0, CellTiter-Glo, qHTS (AID 1347062; cut-off not given, nearly all actives have AC50 up to about 27 µM;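 for AC50: cells exposed to compound for two days before readout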). Conditions: JHH-DIPG-1 viability, CellTiter-Glo ATP luminescence.
A short description of assay [7]: growth inhibition of DIPG glioma cells, dose response, cell-based, SU-DIPG-IV, MIPE4.0, CellTiter-Glo, qHTS (AID 1347063; cut-off not given, nearly all actives have AC50 up to about 30 µM;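 note: compound exposure lasted 48 hours before the viability readout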). Particulars: SU-DIPG-IV viability, CellTiter-Glo ATP luminescence.
Assay [8] in a line: circadian clock period modulators, cell-based, LOPAC library, luminescence reporter (AID 2774; call rule not given here;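 note: values are relative to mean of DMSO wells on each plate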). Conditions: circadian reporter cells, at 7 µM, actives lie on both sides.
Assay [9] relates to Hepatitis C virus NS3 helicase. The experiment in a line: HCV NS3 helicase inhibitors, primary screen, biochemical, fluorescence polarization, LOPAC1280 library (AID 687035; in the data active = inhibition above about 37%). Conditions: Purified HCV NS3 helicase, Cy5-dT15 ssDNA binding fluorescence polarization; stronger effect = higher value; concentration not given here. A general note: Polarisation of emitted light reports the rotation of a fluorescent probe.

A short description of assay [10]: Cy5 fluorescence quenching or enhancement artefacts, artefact control for HCV NS3 helicase inhibitor project, biochemical, LOPAC1280 (AID 687037; call rule not given here). Particulars: Cy5-DNA-NS3h complex fluorescence interference counterscreen.
Assay [11] in a line: phospholipid biosynthesis inhibitors in animal cells, primary screen, cell-based, LOPAC library, screen 4 (AID 1347384; call rule not given here). Conditions: phospholipid biosynthesis inhibition screen, at 10 µM.

A number with no mark means an inactive call. Results filed as inconclusive are left out. Activity calls are given as the source filed them.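 Rule for the calls, unless noted: active = thallium flux through the channel raised or lowered by more than 3 SD from vehicle-only wells, actives on both sides; inactive = the rest.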

Chain of Calcium-activated potassium channel subunit alpha-1 (Homo sapiens) + Leucine-rich repeat-containing protein 26 (Homo sapiens) (Q2I0M4 whole entry, looked up, one chain of several): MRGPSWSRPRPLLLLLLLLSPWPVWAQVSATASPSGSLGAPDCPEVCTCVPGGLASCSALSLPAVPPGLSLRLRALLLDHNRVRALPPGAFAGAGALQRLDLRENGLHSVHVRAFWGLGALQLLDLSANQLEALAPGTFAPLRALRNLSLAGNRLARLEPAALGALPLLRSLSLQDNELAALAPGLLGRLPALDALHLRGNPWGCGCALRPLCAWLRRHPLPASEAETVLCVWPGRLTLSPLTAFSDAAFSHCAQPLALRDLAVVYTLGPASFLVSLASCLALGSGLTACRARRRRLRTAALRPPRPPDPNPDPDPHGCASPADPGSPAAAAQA

Broadly, the inhibition is the change of the read-out against control, counted positive when it falls. On to `CON=C(C(=O)NC1C(=O)N2C(C(=O)O)=C(COC(C)=O)CSC12)c1csc(N)n1` (stereo not given), for which the inhibition in assay [1] was 36.1% (active). In addition, the fluorescence ratio in assay [2] is 1.03. For the same compound, the log fold change Tl+ flux was -0.0263 in the assay with F380Y; -0.0319 in the assay on F380Y/beta1; 0.0186 in the assay with F380Y/beta2Delta; 0.0152 in the assay with F380Y/beta4; -0.0048 in assay [3]; 0.0263 with R275C. The log fold change Tl+ flux with R275C/beta1 was -0.0272; with R275C/beta2Delta it was -0.0298; in the assay on R275C/beta4, -0.0222; in the assay on R275C/Slo1WT/beta2, -0.0319.
In the case of `COc1ccc2c3c1O[C@H]1C[C@@H](O)C=C[C@@]31CCN(C)C2`, the inhibition in assay [1] was -3.95%. In addition, the fluorescence ratio in [2] is 1. Also, in assay [4], the mean signal was 226. The compound was called inactive in assay [5], in [6] and in [7]. Besides, the log fold change Tl+ flux is 0.0204 with F380Y; 0.0272 in the assay with F380Y/beta2Delta; -0.0208 in assay [3]; 0.0192 in the assay with R275C; -0.00593 in the assay with R275C/beta1; 0.0478 in the assay with R275C/beta2Delta.
Regarding `CC(CCc1ccccc1)NCC(O)c1ccc(O)c(C(N)=O)c1` (stereo not given), the period change in [8] is -0.45 h. In addition, the results for the inhibition in assay [9] and in assay [1] were -4% and -5.05%, respectively. Besides, the fluorescence ratio (interference) in assay [10] was 1. Moreover, in assay [2], the fluorescence ratio was 1.02. For the same compound, the mean signal in assay [4] is 243. Moreover, in assay [11], the compound was called inactive. Also, the log fold change Tl+ flux with F380Y was 0.0689; in the assay with F380Y/beta1, 0.0226; with F380Y/beta2Delta it was 0.0329; with F380Y/beta4 it was 0.0997; in assay [3], 0.00974; with R275C, -0.0121. Further, the log fold change Tl+ flux in the assay with R275C/beta1 is 0.0332; with R275C/beta2Delta, 0.0956; with R275C/beta4, 0.0314; in the assay with R275C/Slo1WT/beta2, -0.0367.
Consider `C#C[C@]1(OC(C)=O)CC[C@H]2[C@@H]3CCC4=CC(=O)CC[C@@H]4[C@H]3CC[C@@]21C`, for which the inhibition in assay [1] was 7.15%. Further, the fluorescence ratio in assay [2] is 0.89. Further, the log fold change Tl+ flux in the assay on F380Y was -0.0982; in the assay on F380Y/beta1, 0.0384; in the assay with F380Y/beta2Delta it was -0.0589; in the assay on F380Y/beta4 it was -0.176 (active); in assay [3], -0.0258; in the assay on R275C it was -0.00546. The log fold change Tl+ flux is 0.0232 in the assay on R275C/beta1, 0.0192 in the assay with R275C/beta2Delta, -0.14 (active) in the assay on R275C/beta4 and -0.0421 in the assay with R275C/Slo1WT/beta2.
Regarding `CCC(=O)OCC(=O)[C@@]1(OC(=O)CC)[C@@H](C)C[C@H]2[C@@H]3CCC4=CC(=O)C=C[C@]4(C)[C@@]3(Cl)[C@@H](O)C[C@@]21C`, the inhibition in assay [1] was 2.57%. In addition, the fluorescence ratio in [2] was 0.96. Moreover, the log fold change Tl+ flux with F380Y is -0.163 (active); in the assay with F380Y/beta1, -0.203 (active); in the assay on F380Y/beta2Delta, -0.0617; in the assay with F380Y/beta4, -0.237 (active); in [3] it was 0.021; in the assay on R275C it was -0.105 (active). Besides, the log fold change Tl+ flux in the assay on R275C/beta1 is 0.0418; in the assay with R275C/beta2Delta, 0.0132; in the assay with R275C/beta4 it was 0.0199; in the assay on R275C/Slo1WT/beta2, -0.0376.
As for `Cn1cc[nH]c1=S`, the inhibition in [1] was -5.05%. The fluorescence ratio in assay [2] is 1.03. Also, in assay [4], the mean signal was 225. The log fold change Tl+ flux in the assay on F380Y was 0.00366; in the assay on F380Y/beta1 it was -0.0456; in the assay with F380Y/beta2Delta it was -0.00456; in the assay on F380Y/beta4, 0.0112; in assay [3], -0.014; with R275C, -0.00969. Besides, the log fold change Tl+ flux in the assay with R275C/beta1 is -0.000997; in the assay with R275C/beta2Delta it was -0.0252; in the assay on R275C/beta4, 0.0185; in the assay with R275C/Slo1WT/beta2, 0.019.
In the case of `Cc1ccc(N(CC2=NCCN2)c2cccc(O)c2)cc1`, the period change in assay [8] is -0.015 h. For the same compound, in assay [9], the inhibition is -6%. The fluorescence ratio (interference) in assay [10] is 0.9. The mean signal in assay [4] was 229. The compound was classed as inactive in [5], in assay [6] and in assay [11].
`CCCc1nc(C(C)(C)O)c(C(=O)OCc2oc(=O)oc2C)n1Cc1ccc(-c2ccccc2-c2nn[nH]n2)cc1`: the mean signal in assay [4] was 232.
Usually AC50 stands for the concentration giving half of the maximal activity seen. As to `C[C@H](CCC(=O)O)[C@H]1CC[C@H]2[C@@H]3[C@@H](O)C[C@@H]4C[C@H](O)CC[C@]4(C)[C@H]3CC[C@]12C`, the inhibition in assay [1] was 1.81%. Further, the fluorescence ratio in [2] is 0.97. The AC50 in assay [6] is 20.9 µM (active). Also, the compound was classed as inactive in [7]. The log fold change Tl+ flux in the assay with F380Y was 0.0594; in the assay with F380Y/beta1, 0.0488; in the assay on F380Y/beta2Delta, 0.0428; in the assay with F380Y/beta4 it was 0.0547; in [3] it was 0.00339; in the assay with R275C, 0.0817. Also, the log fold change Tl+ flux is 0.198 (active) in the assay with R275C/beta1, 0.142 (active) in the assay with R275C/beta2Delta, -0.0188 with R275C/beta4 and -0.0131 in the assay on R275C/Slo1WT/beta2.
As for `CCN1CCN(C(=O)N[C@@H](C(=O)N[C@@H]2C(=O)N3[C@@H]2SC(C)(C)[C@@H]3C(=O)O)c2ccccc2)C(=O)C1=O`, the inhibition in assay [1] was -1.24%. Further, the fluorescence ratio in [2] is 0.98. Moreover, the mean signal in assay [4] was 257. In addition, the log fold change Tl+ flux in the assay on F380Y was -0.0272; in the assay with F380Y/beta1, 0.00225; in the assay with F380Y/beta2Delta, -0.0244; with F380Y/beta4 it was -0.0114; in assay [3] it was -0.00699; in the assay on R275C it was -0.096 (active). The log fold change Tl+ flux with R275C/beta1 is 0.0207; in the assay on R275C/beta2Delta it was -0.0292; with R275C/beta4, 0.0304; in the assay on R275C/Slo1WT/beta2, 0.0399.
As for `CC(=O)OCC(=O)[C@@]1(O)CC[C@H]2[C@@H]3CCC4=CC(=O)CC[C@]4(C)[C@H]3[C@@H](O)C[C@@]21C`, the inhibition in assay [1] was 1.81%. In addition, the fluorescence ratio in [2] is 0.96. The log fold change Tl+ flux is -0.0118 in the assay on F380Y; -0.0206 in the assay on F380Y/beta1; 0.0163 with F380Y/beta2Delta; 0.0297 in the assay with F380Y/beta4; 0.0135 in assay [3]; -0.0512 with R275C. Further, the log fold change Tl+ flux with R275C/beta1 was -0.0363; with R275C/beta2Delta it was -0.0239; in the assay with R275C/beta4, -0.0187; with R275C/Slo1WT/beta2, -0.0133.
